According to the supplement of paper PMC10849652:
Targets with a hit are over-represented here; the source holds about 7,900 in all. About 0.6% of all pairs of compound and target were hits. A number with no mark means an inactive call.

compound: Cc1cn(-c2cc(NC(=O)c3ccc(C)c(Nc4nccc(-c5cccnc5)n4)c3)cc(C(F)(F)F)c2)cn1 [nilotinib]; assay: log2 fold change, soluble protein after heating vs DMSO (PISA); higher = thermal stabilisation; K562 cells, 10 uM, 30 min; active = over 0.2 and 3.5 SD of the protein, either way, in both replicates (recomputed)
Summary of the method: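 K562 cells at 2×10^6 cells/mL were given 10 μM compound for 30 min. Aliquots then went through 3 min of heating across 48°C-58°C, were pooled, and were extracted in PBS with 0.5% NP-40 at 4°C, and the supernatant after 21,000xg for 90 min was quantified by TMTpro 16plex LC-MS/MS with channel sums equalised. Thermal stability relative to control samples, from duplicates, is given as log2 fold change.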

UniProt Q14194, sequence (Q14194 whole entry, looked up): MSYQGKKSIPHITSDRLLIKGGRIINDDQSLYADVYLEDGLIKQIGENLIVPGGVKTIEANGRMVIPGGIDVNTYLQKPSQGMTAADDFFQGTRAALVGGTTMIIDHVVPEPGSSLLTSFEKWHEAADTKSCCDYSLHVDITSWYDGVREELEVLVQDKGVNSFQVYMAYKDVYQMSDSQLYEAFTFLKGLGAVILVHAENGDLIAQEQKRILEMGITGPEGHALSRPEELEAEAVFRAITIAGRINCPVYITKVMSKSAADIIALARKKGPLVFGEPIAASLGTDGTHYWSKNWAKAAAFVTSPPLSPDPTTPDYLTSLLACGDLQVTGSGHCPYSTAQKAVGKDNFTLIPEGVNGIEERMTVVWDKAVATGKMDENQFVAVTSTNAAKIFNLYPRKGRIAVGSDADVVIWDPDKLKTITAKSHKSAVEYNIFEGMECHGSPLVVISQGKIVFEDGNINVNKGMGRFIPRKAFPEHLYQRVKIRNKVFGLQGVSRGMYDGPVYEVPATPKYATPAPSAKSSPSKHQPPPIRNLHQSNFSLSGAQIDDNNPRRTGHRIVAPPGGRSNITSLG
UniProt O95273, sequence (O95273 whole entry, looked up): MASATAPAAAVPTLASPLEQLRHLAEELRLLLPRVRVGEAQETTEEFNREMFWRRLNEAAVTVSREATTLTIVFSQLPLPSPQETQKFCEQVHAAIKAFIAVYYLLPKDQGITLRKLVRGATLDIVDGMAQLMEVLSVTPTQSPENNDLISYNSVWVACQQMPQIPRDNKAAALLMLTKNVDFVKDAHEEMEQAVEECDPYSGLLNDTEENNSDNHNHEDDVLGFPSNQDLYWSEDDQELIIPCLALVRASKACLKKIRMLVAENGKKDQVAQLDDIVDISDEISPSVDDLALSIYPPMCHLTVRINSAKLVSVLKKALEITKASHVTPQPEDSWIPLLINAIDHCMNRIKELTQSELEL
UniProt Q13286, sequence (Q13286 whole entry, looked up): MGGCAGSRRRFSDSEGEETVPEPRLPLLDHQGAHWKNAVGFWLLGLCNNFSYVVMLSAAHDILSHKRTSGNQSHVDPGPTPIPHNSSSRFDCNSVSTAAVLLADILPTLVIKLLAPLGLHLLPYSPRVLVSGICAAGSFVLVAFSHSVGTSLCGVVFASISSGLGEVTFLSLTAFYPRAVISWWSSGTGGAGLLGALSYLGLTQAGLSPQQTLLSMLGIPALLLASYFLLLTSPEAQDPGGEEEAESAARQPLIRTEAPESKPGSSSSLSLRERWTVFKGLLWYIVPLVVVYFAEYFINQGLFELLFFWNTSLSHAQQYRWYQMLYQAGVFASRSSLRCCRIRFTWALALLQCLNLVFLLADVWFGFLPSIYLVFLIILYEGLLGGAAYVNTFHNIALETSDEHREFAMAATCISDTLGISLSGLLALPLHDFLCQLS
UniProt Q9UHN6, sequence (Q9UHN6 whole entry, looked up): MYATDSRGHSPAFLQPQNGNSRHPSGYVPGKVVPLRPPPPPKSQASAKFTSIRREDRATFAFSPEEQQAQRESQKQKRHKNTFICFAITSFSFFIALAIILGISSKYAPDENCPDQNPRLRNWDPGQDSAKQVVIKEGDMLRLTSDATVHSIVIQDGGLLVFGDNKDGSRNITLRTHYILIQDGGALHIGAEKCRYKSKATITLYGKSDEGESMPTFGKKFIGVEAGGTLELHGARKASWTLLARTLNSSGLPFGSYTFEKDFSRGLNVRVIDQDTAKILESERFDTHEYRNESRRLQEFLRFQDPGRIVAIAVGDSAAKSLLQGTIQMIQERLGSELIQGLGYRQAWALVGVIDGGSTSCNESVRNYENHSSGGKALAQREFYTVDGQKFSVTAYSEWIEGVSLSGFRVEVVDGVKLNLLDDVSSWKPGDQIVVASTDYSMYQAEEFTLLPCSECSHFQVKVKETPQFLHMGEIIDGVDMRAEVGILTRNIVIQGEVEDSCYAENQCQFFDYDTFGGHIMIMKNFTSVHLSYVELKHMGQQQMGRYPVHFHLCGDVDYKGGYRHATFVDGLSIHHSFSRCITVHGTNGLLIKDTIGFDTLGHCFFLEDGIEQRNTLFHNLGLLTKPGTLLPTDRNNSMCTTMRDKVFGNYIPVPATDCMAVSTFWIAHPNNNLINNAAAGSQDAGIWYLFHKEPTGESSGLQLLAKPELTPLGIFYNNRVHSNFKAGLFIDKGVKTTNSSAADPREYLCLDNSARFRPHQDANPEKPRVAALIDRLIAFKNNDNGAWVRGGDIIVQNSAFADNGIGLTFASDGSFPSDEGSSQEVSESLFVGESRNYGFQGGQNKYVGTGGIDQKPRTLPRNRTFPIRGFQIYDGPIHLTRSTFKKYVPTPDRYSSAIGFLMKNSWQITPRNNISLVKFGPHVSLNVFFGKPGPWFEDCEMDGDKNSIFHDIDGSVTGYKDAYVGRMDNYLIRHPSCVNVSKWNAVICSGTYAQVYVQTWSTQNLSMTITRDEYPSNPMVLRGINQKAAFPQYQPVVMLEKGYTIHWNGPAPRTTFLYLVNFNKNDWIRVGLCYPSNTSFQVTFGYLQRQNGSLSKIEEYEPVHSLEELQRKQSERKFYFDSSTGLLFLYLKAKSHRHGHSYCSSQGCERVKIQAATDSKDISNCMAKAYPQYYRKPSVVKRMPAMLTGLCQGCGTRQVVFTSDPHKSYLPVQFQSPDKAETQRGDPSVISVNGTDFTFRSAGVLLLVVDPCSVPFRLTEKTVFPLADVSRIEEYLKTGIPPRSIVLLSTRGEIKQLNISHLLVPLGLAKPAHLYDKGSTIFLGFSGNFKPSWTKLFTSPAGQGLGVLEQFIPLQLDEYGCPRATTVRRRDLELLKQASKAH
UniProt Q92828, sequence (Q92828 whole entry, looked up): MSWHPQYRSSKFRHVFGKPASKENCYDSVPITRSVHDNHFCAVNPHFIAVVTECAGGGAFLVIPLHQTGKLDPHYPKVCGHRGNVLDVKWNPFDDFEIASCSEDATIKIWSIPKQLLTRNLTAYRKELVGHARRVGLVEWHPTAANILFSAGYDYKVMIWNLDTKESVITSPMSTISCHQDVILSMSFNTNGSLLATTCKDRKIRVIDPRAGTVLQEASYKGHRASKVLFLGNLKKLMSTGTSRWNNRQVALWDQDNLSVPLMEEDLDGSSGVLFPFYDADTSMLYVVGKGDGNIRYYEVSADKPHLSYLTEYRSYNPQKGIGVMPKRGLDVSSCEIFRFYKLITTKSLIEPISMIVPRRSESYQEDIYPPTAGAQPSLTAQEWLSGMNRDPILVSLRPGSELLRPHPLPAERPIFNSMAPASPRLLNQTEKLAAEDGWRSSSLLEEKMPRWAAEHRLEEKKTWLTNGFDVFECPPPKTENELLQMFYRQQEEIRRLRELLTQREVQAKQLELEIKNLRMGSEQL
UniProt P33552, sequence (P33552 whole entry, looked up): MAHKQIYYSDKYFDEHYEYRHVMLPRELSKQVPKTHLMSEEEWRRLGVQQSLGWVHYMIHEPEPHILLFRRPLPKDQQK
UniProt P30305, sequence (P30305 whole entry, looked up): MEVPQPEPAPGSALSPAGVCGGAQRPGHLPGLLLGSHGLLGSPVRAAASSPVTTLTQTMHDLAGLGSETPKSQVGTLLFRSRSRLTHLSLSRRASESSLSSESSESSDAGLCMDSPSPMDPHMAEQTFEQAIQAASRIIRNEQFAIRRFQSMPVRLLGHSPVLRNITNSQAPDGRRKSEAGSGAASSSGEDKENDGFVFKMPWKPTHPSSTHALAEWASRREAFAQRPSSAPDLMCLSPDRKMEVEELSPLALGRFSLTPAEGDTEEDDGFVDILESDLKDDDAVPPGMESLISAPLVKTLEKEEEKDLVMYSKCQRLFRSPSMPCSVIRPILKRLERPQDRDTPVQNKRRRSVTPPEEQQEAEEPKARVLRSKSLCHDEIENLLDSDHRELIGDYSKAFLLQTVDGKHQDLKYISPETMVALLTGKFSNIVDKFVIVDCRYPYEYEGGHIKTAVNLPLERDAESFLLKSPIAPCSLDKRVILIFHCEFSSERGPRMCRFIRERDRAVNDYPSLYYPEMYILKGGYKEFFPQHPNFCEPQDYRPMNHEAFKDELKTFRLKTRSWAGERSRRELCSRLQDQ
UniProt A8MTT3, sequence (A8MTT3 whole entry, looked up): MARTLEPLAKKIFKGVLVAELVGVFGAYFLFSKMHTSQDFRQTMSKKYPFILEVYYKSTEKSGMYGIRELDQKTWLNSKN
UniProt P51795, sequence (P51795 whole entry, looked up): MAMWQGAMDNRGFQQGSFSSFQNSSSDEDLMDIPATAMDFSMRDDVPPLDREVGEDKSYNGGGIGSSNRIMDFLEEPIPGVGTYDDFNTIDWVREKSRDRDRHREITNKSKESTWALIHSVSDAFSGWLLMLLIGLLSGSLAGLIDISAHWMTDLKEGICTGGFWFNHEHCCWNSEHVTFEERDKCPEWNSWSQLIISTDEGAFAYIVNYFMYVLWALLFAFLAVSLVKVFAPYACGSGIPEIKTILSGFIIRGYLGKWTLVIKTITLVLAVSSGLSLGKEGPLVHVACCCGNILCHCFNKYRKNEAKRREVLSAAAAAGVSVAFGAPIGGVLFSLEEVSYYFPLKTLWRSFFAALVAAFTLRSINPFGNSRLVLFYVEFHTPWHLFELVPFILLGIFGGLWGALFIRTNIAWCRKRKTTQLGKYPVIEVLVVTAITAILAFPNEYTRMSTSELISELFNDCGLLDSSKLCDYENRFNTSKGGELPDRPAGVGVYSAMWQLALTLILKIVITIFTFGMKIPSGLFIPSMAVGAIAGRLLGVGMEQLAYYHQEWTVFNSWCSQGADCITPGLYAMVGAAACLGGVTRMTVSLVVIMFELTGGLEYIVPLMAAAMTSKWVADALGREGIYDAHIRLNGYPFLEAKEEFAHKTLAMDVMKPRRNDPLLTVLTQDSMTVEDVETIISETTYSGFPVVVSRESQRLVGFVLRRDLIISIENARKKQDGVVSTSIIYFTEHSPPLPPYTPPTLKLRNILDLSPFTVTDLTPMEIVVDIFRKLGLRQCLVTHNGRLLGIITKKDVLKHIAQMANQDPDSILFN
UniProt O75956, sequence (O75956 whole entry, looked up): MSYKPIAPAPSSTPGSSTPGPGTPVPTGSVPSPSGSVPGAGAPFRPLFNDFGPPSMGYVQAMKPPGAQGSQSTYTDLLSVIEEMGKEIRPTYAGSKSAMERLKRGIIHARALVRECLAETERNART

Target	log2 fold change
CORO2A (UniProt Q92828)	-0.047
CLINT1 (UniProt Q14677)	0.065
CLPTM1L (UniProt G5E9Z2)	-0.22
CNRIP1 (UniProt Q96F85)	-0.066
CLCN5 isoform 2 (UniProt P51795)	-0.176
CNN1 (UniProt P51911)	0.008
CNOT4 isoform 9 (UniProt O95628)	0.094
CCNT2 (UniProt O60583)	0.105
CLASP2 (UniProt O75122)	0.014
CLN3 (UniProt Q13286)	-0.016
CCDC82 (UniProt Q8N4S0)	0.018
CCNDBP1 (UniProt O95273)	-0.19
CDC25B isoform 4 (UniProt P30305)	-0.513 (active)
COMMD3-BMI1 (UniProt R4GMX3)	-0.109
CCDC187, A0A1W2PQX5	0.318
CEBPZOS (UniProt A8MTT3)	0.039
CREB3L2 (UniProt Q70SY1)	0.091
CEMIP2 (UniProt Q9UHN6)	0.069
CLN8 (UniProt Q9UBY8)	0.051
CASP7 isoform 3 (UniProt P55210)	0.145
CDK2AP2 (UniProt O75956)	0.04
CKS2 (UniProt P33552)	-0.008
CRMP1 isoform 2 (UniProt Q14194)	-0.012
